In the library only some 19% were active in any assay of this set; here they are far more common.
TGFb SMAD3 inh – inhibitors of TGF-b signaling; HepG2 CAGA-GFP TGF-b/SMAD3 reporter, GFP fluorescence, 18 h; TGF-beta stimulated, 500 pg/mL final; Potency, µM (top dose mostly 46.1 µM), for inactives: at the top dose activity, negative = inhibition, most hits filed as inhibitors; actives 1.2% (n = 410,000); note: potency is the fitted concentration of half-maximal effect; % is set by controls: 0 for no effect and ±100 for the full control effect; nearly all actives have a fitted effect of over 65% in size
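Per well, imaged GFP fluorescence of HEPG2 CAGA-GFP cells gives the signal; cells get compound, then TGF-beta (500 pg/mL final), 18 h at 37 degrees C; %Activity versus -TGF-beta and +DMSO controls.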
IL1B secr inh – inflammasome signaling inhibition, IL-1 beta readout; THP-1 LPS/ATP IL-1B secretion, AlphaLISA, 16 h; active compounds read low; activity change, % at 57.5 µM; actives 4.7% (n = 360,000); in the data active = activity change below about -50%; inconclusive = mostly about -30% to -49%; note: % is set by controls: 0 for no effect and ±100 for the full control effect
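THP-1 cells pretreated 1 hr with compounds (up to 57.5 uM final), then stimulated with LPS (250 ng/mL final) plus ATP (1.25 mM final); secreted IL-1B measured by AlphaLISA after 16 hr, decreased signal indicating inhibition.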
TDP1 block – TDP1 (human) enzyme inhibition | Q9NUW8 | recombinant TDP1, AlphaScreen DNA substrate cleavage | Potency, µM (titrated, usually from 130 µM), for the others: at the highest dose activity change, negative = inhibition, usual class: inhibitors | actives 0.28% (n = 350,000); note: potency is the fitted concentration of half-maximal effect; % is set by controls: 0 for no effect and ±100 for the full control effect; nearly all actives have a fitted effect of over 40% in size
Target sequence (Q9NUW8 whole entry, looked up): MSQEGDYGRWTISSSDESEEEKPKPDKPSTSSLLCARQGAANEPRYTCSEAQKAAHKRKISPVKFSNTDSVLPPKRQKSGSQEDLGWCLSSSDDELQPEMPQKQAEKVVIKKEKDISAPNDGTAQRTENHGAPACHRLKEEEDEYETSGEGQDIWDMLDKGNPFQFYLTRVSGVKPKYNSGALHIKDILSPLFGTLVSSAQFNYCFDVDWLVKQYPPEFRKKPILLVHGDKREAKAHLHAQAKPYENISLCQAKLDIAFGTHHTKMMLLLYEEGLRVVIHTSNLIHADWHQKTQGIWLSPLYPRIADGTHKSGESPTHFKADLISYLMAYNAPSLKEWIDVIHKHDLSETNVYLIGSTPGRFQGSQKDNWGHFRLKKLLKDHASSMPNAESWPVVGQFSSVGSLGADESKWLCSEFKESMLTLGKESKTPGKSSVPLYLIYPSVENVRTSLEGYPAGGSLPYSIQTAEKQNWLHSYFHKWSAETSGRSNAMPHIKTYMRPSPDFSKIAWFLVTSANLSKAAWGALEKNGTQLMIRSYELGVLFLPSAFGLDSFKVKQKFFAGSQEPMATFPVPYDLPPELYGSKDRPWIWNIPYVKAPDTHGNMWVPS
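Enzyme-compound mixtures sat 15 min at room temperature, followed by a 5 min reaction with 15 nM final substrate and 10 min with AlphaScreen beads. Recombinant human Tdp1 was used at 1 nM final.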
TDP1 cell CPT – DT40-hTDP1 cell growth loss with CPT; chicken DT40 Tdp1-/-;hTDP1 cells + 20 nM CPT, ATP luminescence, 48 h; AID 686979; Potency, µM (titrated, usually from 46.2 µM), for the others: at the top dose activity change, negative = growth inhibition, usual class: inhibitors; actives 12% (n = 420,000); note: potency is the fitted concentration of half-maximal effect; % is set by controls: 0 for no effect and ±100 for the full control effect; nearly all actives have a fitted effect of over 55% in size
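Chicken DT40 Tdp1-/- cells stably complemented with human TDP1 were seeded at 400 cells/well in medium containing 20 nM camptothecin, exposed to pin-transferred compounds, and grown at 37 °C for at least 48 hr. Viability was read as ATP luminescence.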
DT40 TDP1 no CPT – qHTS for Inhibitors of human tyrosyl-DNA phosphodiesterase 1 (TDP1): qHTS in cells in absence of CPT; Potency, µM (top dose mostly 46.2 µM), for the others: at the highest dose activity change, negative = growth inhibition, usual class: inhibitors; AID 686978, 2013; actives 15% (n = 420,000); DT40 Tdp1-/- hTDP1 cells, no CPT, ATP luminescence, 48 h; note: potency is the fitted concentration of half-maximal effect; % is set by controls: 0 for no effect and ±100 for the full control effect; nearly all actives have a fitted effect of over 55% in size
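DT40 Tdp1-/-;hTDP1 cells, no CPT (DMSO vehicle only), 400 cells/well; compounds pin-transferred; ≥48 hr, 37 °C; CellTiter-Glo 30 min RT dark, luminescence read.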
HepG2 tox – kills HepG2 cells in TGF-b inhibitor counter-screen | HepG2 CAGA-GFP viability, ATP luminescence, 18 h | Potency, µM (titrated, usually from 46.1 µM), for inactives: top-dose activity change, negative = cytotoxicity, hits mostly cytotoxic | actives 0.76% (n = 410,000) | AID 588856; note: potency is the fitted concentration of half-maximal effect
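CellTiter-Glo luminescence gave cytotoxicity after 18 hours at 37 degrees C. The cells were HepG2 CAGA-GFP in 1% FBS DMEM, stimulated with 500 pg/mL TGF-beta after compound addition. %Activity was normalised to no-cell wells (complete cell-killing) and DMSO (no toxicity), and curves were fitted and classified.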
* marks the source's active call; other numbers are inactive results; ? = inconclusive; nt = no result given; ! = not active in a repeat; [ ] = another dose, or the depositor's remark. Unless noted, calls come from the whole dose curve; as a rule, active = well fitted curve in the direction sought with a large enough effect; inconclusive = small, poorly fitted or top-dose-only effect, or another doubt; inactive = no such curve, though single readings can be large; an effect the other way counts as inactive or inconclusive.

SMILES	TGFb SMAD3 inh	IL1B secr inh	TDP1 block	TDP1 cell CPT	DT40 TDP1 no CPT	HepG2 tox
Cc1ccc2c(c1)C=CC(C#N)N2C(=O)c1ccccc1 (stereo not drawn)	-20%	53	4%	1.6µM*	1.8µM*	-18%
NC(=O)C1CCCN1Cc1ccc2c(c1)OCO2 (stereo not drawn)	-10%	0	nt	8%	-5%	-16%
CC(C)C[C@H](NC(=O)[C@H](CO)NC(=O)[C@H](C)NC(=O)[C@H](CCCN=C(N)N)NC(=O)[C@H](CCCN=C(N)N)NC(=O)[C@@H](N)CC(C)C)C(=O)NCC(=O)O	nt	nt	6%	nt	nt	nt
CC(O)(COc1ccccc1)c1ccc2c(c1)CN(Cc1cccc3cccnc13)CCO2 (stereo not drawn)	nt	nt	nt	14%[9.04 µM]	?	nt
CN(C)c1ccc(C(=S)N2CCN(Cc3ccccc3)CC2)cc1	-20%	-5	nt	?	?	-12%
O=C(COc1coc(CN2CCc3ccccc32)cc1=O)NCCc1ccccc1	3%	9	1%	?	18µM*	-8%
O=C(c1cc2nc(-c3ccco3)cc(C(F)(F)F)n2n1)N1CCN(c2ccccc2)CC1	4%	-10	2%	?	?	-18%
Cc1c(C(=O)N2CC(C)OC(C)C2)sc2nc(-c3ccc(F)cc3)cn12 (stereo not drawn)	8%	19	6%	?	18µM*	17%
Cc1ccc(CNC(=O)c2c3c(nc4ccccc24)C(=O)N(C2CCCCC2)C3)cc1	-6%	nt	7%	?	16µM*	-21%
COc1cccc(-c2cc(C(=O)Nc3cccnc3)c3ccccc3n2)c1	-8%	-7	5%[56.1 µM]	?	?	-17%
COC(=O)[C@@H](NC(=O)N1CCN(C(=O)C2COc3ccccc3O2)CC1)C(C)C (stereo partly drawn)	22%	71	1%	-24%	3%	8%
COc1ccc(N(C)S(=O)(=O)c2cccc(C(=O)NCc3ccc(C)cc3)c2)cc1	?	-59*	-3%	?	?	-30%
COc1ccc(/C=C/C(=O)Nc2ccc3nc(N4CCC(C)CC4)cc(C)c3c2)cc1OC	-29%	nt	6%	4.1µM*	4.6µM*	-20%
COc1cccc2sc(N(CCCN(C)C)C(=O)COc3ccc(Cl)cc3)nc12	?	-27	8%	?	?	-43%
CCCC[C@@H]1CNC(=S)N1CC1CCCCC1	-5%	-6	5%	?	?	-19%
Cc1ccc(-c2csc(NC(=O)CN3CCOCC3)n2)cc1	?	16	nt	16µM*	16µM*	-5%
Cc1ccc2sc(N(CCCN(C)C)C(=O)c3ccc(S(=O)(=O)N(C)Cc4ccccc4)cc3)nc2c1C	?	-93*	7%	?	?	-96%
COc1ccc(OC)c(-c2csc(NC(=O)COC(=O)c3ccc(NC(=O)CC#N)cc3)n2)c1	-4%	-9	-1%	-28%	?	-2%
CC(C)(C)c1ccc(OCc2ccc(C(=O)NCc3cccnc3)o2)cc1	-8%	-17	-6%	21µM*	8.2µM*	-21%
COc1ccc2[nH]c(=O)c(C(c3nnnn3C3CCCC3)N3CCN(Cc4ccc5c(c4)OCO5)CC3)cc2c1 (stereo not drawn)	-9%	?	3%	26µM*	?	2%
COc1ccc(-n2nnnc2C2CCN(S(=O)(=O)c3ccc(NC(C)=O)cc3)CC2)cc1	-9%	nt	0%	5.8µM*	4.6µM*	-29%
CC(C)(C)OC(=O)NCc1ccc(CNC(=O)c2nc[nH]c2C(=O)N2CCc3ccccc3C2)cc1	?	7	2%	?	18µM*	-17%
COc1ccc(-c2csc(NCc3ccco3)n2)cc1C	?	-52*	14%	-27%	?	-34%
CCCSc1nc(=S)n(Cc2ccccc2)c(C)c1C(C)=O	2%	-3	11%	-20%	23µM*	-1%
CC(C)Cn1cnc2c1c(=O)n(CC(=O)NC(=O)NC(C)(C)C)c(=O)n2Cc1ccccc1	7%	-13	3%	-18%	-21%	8%
SMILES	TGFb SMAD3 inh	IL1B secr inh	TDP1 block	TDP1 cell CPT	DT40 TDP1 no CPT	HepG2 tox
CC(C)c1nnc(NC(=O)CC(C)c2ccccc2)s1 (stereo not drawn)	-7%	16	2%	-13%	-28%	5%
Cc1ccc2[nH]c(C(=O)Nc3ccccc3)cc2c1	-1%	nt	4%	?	?	-1%
COc1ccccc1/C=C/C1(C(=O)NC2CCCC2)CC(=O)N1c1ccc(C)cc1 (stereo not drawn)	?	-12	-3%	?	23µM*	-13%
Cc1ccccc1OCCSc1nc2ccc(NC(=O)c3cccc(F)c3)cc2s1	?	nt	-4%	16µM*	12µM*	-76%
CC1=C(C(=O)NCc2ccc(Cl)cc2)C2(CCCCC2)OC1=O	-15%	nt	0%	?	-26%	-33%
CCOC1=C2CN(S(=O)(=O)c3ccc(C)cc3)C(c3cccc(Cl)c3)CC2N(S(=O)(=O)c2ccc(Cl)cc2)C(c2ccccc2)C1 (stereo not drawn)	nt	13	nt	?	?	nt
CCCNC(=O)CN1C(=O)c2ccccc2Sc2ncccc21	-9%	1	nt	4%	-12%	-9%
COc1ccccc1N1CCN(C(=O)c2cc3c(=O)n(C)c4ccccc4c3n2C)CC1	4%	5	1%	23µM*	23µM*	-23%
Cc1cc(C)c(Cn2c(C)c(CNCc3ccccc3C)c(C(=O)O)c2C)c(C)c1	-10%	nt	10%	?	?	-38%
Cc1ccc(SCC(=O)OCC(=O)N(CC(C)C)c2c(N)n(Cc3ccccc3)c(=O)[nH]c2=O)c(C)c1	-3%	-8	0%	?	?	-92%
COc1ccc(CNC(=O)C[C@H]2C[C@H](C(=O)N3CCCCC3)[C@@]3(C)c4[nH]c5cc(-c6ccco6)ccc5c4CCN3C2=O)cc1OC	?	0	4%[56.1 µM]	?	18µM*	-4%
CCC(c1nnnn1-c1ccc2c(c1)OCCO2)N1CCN(Cc2c(F)cccc2Cl)CC1 (stereo not drawn)	nt	?	nt	?	23µM*	nt
O=C(Nc1ccc2nc(-c3ccc(Br)o3)[nH]c2c1)c1ccco1	-1%	-18	3%	?	9.2µM*	-47%
CCN1C(=NCCN2CCOCC2)N[C@@H](c2ccccc2)C(C(=O)OC)=C1C	-3%	-4	nt	-8%	-9%	5%
O=C1Nc2ccccc2/C1=N\N=C\c1ccc(O)c(O)c1	0%	-71*	3%	?	?	-34%

High-throughput results deposited in PubChem BioAssay by National Center for Advancing Translational Sciences (NCATS).
